Among all 53,000 compounds or so, about 900 (1.7%) showed an effect of 50% or more. This is one part of a sample in which strong results are shown more often than they occur.
The compounds below were run on Mycobacterium tuberculosis (assay: Cornell - Phenotypic assay to identify agents that inhibit growth of Mycobacterium tuberculosis). Conditions: 10 mM as filed; unlikely as a test dose.
Assay type: functional
Design: scale not given: direction of the effect not stated beside the values

Row | SMILES | Percent Effect [%]
1 | CC[C@@H]1N(Cc2ccsc2)CCC[C@]12CCC(=O)N2C.O=C(O)C(F)(F)F | 2.508
2 | O=C(c1cnco1)N1CCC(Cc2ccc3ncccc3c2)CC1 | 9.774
3 | CCS(=O)(=O)CCN1CCC(N(C)Cc2noc(C(C)C)n2)C1 (centres undefined) | 13.23
4 | O=C(CCc1ccco1)N1CCC(Nc2cccnn2)CC1 | -37.65
5 | Cn1ccc2c(NC(=O)Cn3ncc4c(c3=O)CCCCC4)cccc21 | 7.683
6 | Cn1nc(CN2CCCC2)c2c1CN(c1cnccn1)CC2.O=C(O)C(F)(F)F.O=C(O)C(F)(F)F | -1.06
7 | Cn1cc(-c2nc(C(=O)N3CCCC3c3cnn(C)c3)cs2)cn1 (centres undefined) | 20.68
8 | COCCCSc1ccc(NCc2scnc2C)cc1 | 22.43
9 | O=C(C1CC1)N(Cc1ccc2cc[nH]c2c1)C1CC1 | 42.2
10 | CCc1nc(CNc2nc3c(s2)c(C)nn3C)cs1 | 82.51
11 | CCc1nnc(CN(C)C(=O)C(CC)n2c(CC)nc3ccccc32)o1 (centres undefined) | 5.212
12 | CC(C)NC(=O)C(NC(=O)N1CCN(c2ccc(Cl)cc2)CC1)C(C)C (centres undefined) | 76.86
13 | Cc1cccc(CN2C[C@@H]3CN(C(=O)C4CCOC4)C[C@@H]3C2=O)c1 (some centres undefined) | 4.733
14 | CC1Cc2ccccc2N1Cc1occc1C(=O)OCC(N)=O (centres undefined) | 46.11
15 | Cc1cccc(CNC(=O)NCC2CCN(Cc3ncc[nH]3)C2)c1 (centres undefined) | 26.47
16 | COCCC(=O)N(CCC#N)c1ccc2c(c1)OCCO2 | 0.8387
17 | CN(CCc1nccs1)C(=O)CC1(O)CCCCC1 | 19.59

Row | SMILES | Percent Effect [%]
18 | CCC1CNCc2cc3c(C)ccc(C)c3nc2O1 (centres undefined) | 61.63
19 | CCc1c(O)nc(SCC(=O)c2ccccc2)n(-c2ccccc2)c1=O | 13.57
20 | CC(=O)N1CCC(c2nccnc2-c2ccc(C(=O)O)cc2)CC1 | -19.35
21 | Cc1ncc2c(n1)CCCC2NC(=O)c1ccc(Cn2cccn2)cc1 (centres undefined) | -3.537
22 | CNc1nc(C(=O)NCc2cccnc2N(C)C)cs1 | 28.41
23 | Cc1cc2ccccc2n1CCC(=O)N1CCCCC1CCO (centres undefined) | 105.9
24 | CC(Cn1cccn1)NCc1nc(-c2ccc3c(c2)OCO3)no1 (centres undefined) | 3.313
25 | COCC(=O)N1CCN(S(=O)(=O)c2cccs2)[C@H]2CS(=O)(=O)C[C@H]21 | 5.268
26 | CCn1nnc(NCc2ccc(-c3ccc(Br)cc3)o2)n1 | 69.94
27 | COc1ccc(C2Nc3cc(Cl)ccc3C3=NCCN32)cc1O (centres undefined) | 10.02
28 | Cc1nnc(C2CCN(c3ccc(F)cc3)CC2)o1 | 0.33
29 | CN1C[C@@H](N)C[C@H]1C(=O)N1CCC(Cc2ccc(F)cc2)CC1 | -16.49
30 | CC(Nc1nc(-c2ccccc2)nc2c1CCNCC2)c1cccnc1 (centres undefined) | 76.64
31 | Nc1cc(N2CCOCC(Cc3ccc4[nH]ccc4c3)C2)ncn1 (centres undefined) | 103.2
32 | Cc1cn2nc(Sc3nnnn3C)sc2n1 | -10.32
33 | Cc1cnn(C2CN(Cc3nnc(Cc4ccccc4)o3)C2)c1 | 75.37
34 | CC(CC(=O)NS(C)(=O)=O)C1CCCCC1 (centres undefined) | -16.66

— ChEMBL document CHEMBL3988442, “University of Dundee, Small-Polar-MMV Screening Library” (2021)
